The source of these data is PubChem BioAssay AID612 (The Scripps Research Institute Molecular Screening Center, 2007).

Among all 62,000 compounds or so, about 420 (0.68%) were called active. The entries come from a sample that favours actives as a whole. Unmarked numbers belong to inactive results.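 The calls were made as follows: active = inhibition above the mean of all tested compounds plus 3 SD (cut at about 43% in these data); inactive = the rest.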

In the experiment the target is 5-hydroxytryptamine receptor 1A (Homo sapiens) (UniProt P08908). Put plainly: blockade of serotonin HTR1A receptor – cell-based, CHO, Ga15 NFAT-bla reporter, primary screen (AID 612).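 Also: receptor stimulated by 5-CT agonist at 100 nM near EC80; beta-lactamase reporter measured by ratiometric fluorescence of a cleavable substrate.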 The note with it: CHO 5-HT1a Ga15 NFAT-bla reporter, antagonist mode; at 10 µM; stronger effect = higher value.
Sequence of 5-hydroxytryptamine receptor 1A (Homo sapiens) (P08908 whole entry, looked up): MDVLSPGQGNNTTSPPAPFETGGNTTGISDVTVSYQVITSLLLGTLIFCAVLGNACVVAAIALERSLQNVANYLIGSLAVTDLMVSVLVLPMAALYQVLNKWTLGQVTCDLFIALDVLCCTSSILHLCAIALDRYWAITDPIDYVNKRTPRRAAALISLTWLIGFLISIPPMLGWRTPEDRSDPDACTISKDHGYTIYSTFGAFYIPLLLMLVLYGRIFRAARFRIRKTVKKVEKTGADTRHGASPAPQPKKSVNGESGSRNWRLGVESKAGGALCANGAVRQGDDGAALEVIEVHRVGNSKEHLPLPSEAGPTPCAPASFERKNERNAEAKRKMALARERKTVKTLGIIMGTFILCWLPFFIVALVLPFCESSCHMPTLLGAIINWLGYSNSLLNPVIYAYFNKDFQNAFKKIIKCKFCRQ
As usually defined, the inhibition is the relative decrease from the control value, in per cent. As for `O=C(CSc1nnc2ccccn12)c1ccccc1`, the inhibition was 3.3%.
In the case of `COC(=O)c1ccc(NC(=O)CSc2nnc(Cc3cccn3C)n2-c2ccc(F)cc2)cc1`, the inhibition was 3.3%.
As for `COc1ccccc1-n1cnc2cc(C(=O)NCC3CCCO3)ccc21` (centres undefined), the inhibition is 10.8%.
`Cn1nc(-c2ccc(N3CCOCC3)c(NC(=O)c3ccccc3)c2)c2ccccc2c1=O`: the inhibition is 26.6%.
The figure for `CC(C)c1ccc(-c2nn[nH]n2)cc1` is -0.6%.
The figure for `N#CC1=C(N)C(C#N)(C#N)[C@H](c2ccsc2)[C@H]2COCC=C12` is -8.8%; for `CN(CCCNC(=O)CN1C(=O)CC(C)(C)S(=O)(=O)c2ccccc21)C1CCCCC1` it is -7.9%; for `COc1cc2c(cc1OC)C(c1ccc(C)o1)CC(=O)N2` (centres undefined) it is 30.2%.
In the case of `CC1=C(C(=O)OC2CCCCC2)C(c2cccnc2)n2ncnc2N1` (centres undefined), the inhibition was -5%.
The figure for `Cc1ccc(C(c2nnnn2C(C)(C)C)N2CCc3ccccc3C2)cc1` (centres undefined) is -4.5%.
Then `CCCC(=O)Nc1c(O)c2ccccc2[nH]c1=O`, with 0.3%; and `CCOc1ccc2[nH]c(=O)c(C(c3nnnn3CCOC)N3CCOCC3)cc2c1` (centres undefined), with -1.9%.
For `Cc1ccc2nc(NC(=O)C3CCN(S(=O)(=O)c4ccc5c(c4)oc(=O)n5C)CC3)sc2c1`, the inhibition is 1.8%.
The figure for `CCOC(=O)c1ccc(NC(=O)CSc2ncccn2)cc1` is -16.8%.
In the case of `COc1ccc(NC(=O)c2cccc(NC(=O)c3ccco3)c2)c(OC)c1`, the inhibition is 5.2%.
The figure for `O=C(Nc1cc(C(F)(F)F)ccc1Cl)c1cc(C2CC2)on1` is 2.5%; for `Cc1ccc2c(C(=O)CN3CCCC3)c(C)[nH]c2c1` it is 14.4%.
Then `Cc1c(C(=O)NCCN2CCOCC2)sc2nc(-c3ccc(F)cc3)cn12`, with -8%; and `COc1ccc(N2CCN(C3CC(=O)N(c4ccc5c(c4)OCCO5)C3=O)CC2)cc1` (centres undefined), with -12.3%.
The figure for `Clc1ccc(C=NC23CN4CN(CN(C4)C2)C3)cc1` is -6.9%; for `Cc1ccc(NC(=O)Cn2nc(C)c3ccccc3c2=O)c(C)c1` it is 2.8%; for `CN1CCN(CC(=O)C23CC4CC(CC(C4)C2)C3)CC1` it is 4.4%.
Regarding `Cc1cc(C)n(-c2ccc(Cl)c(C(=O)O)n2)n1`, the inhibition is -12.6%.
The figure for `Cc1cc(C(=O)OCC(=O)c2c(N)n(C)c(=O)n(C)c2=O)c(C)o1` is -7.9%; for `CCOC(=O)CSc1nnc(CNC(=O)c2ccco2)n1-c1ccc(F)cc1` it is 5.9%; for `O=S(=O)(NCc1ccccn1)c1ccc(F)cc1` it is -4.1%.
The figure for `CN1C(=O)c2ccccc2C(C(=O)NCCCN2CCCC2)C1c1c[nH]c2ccccc12` (centres undefined) is -6.4%; for `Cn1c(C(=O)NCCCN2CCN(c3cccc(Cl)c3)CC2)cc2c(=O)n(C)c3ccccc3c21` it is 47.4% (active).
The figure for `C/C(CC(O)(/C=N/O)c1ccccc1)=N\O` (centres undefined) is 7.7%.
Regarding `COc1ccc(-c2nnco2)cc1OC`, the inhibition was 2%.
Regarding `CCCCNC(=O)c1ccccc1NC(=O)c1ccccc1N(C)S(C)(=O)=O`, the inhibition is -13.1%.
As for `Cc1cccc2nc(CNc3ccc(F)cc3)cn12`, the inhibition is -11.2%.
Then `COc1ccc(C(C(O)C(=O)c2c[nH]c3ccccc23)N2CCN(c3ccccc3)CC2)cc1` (centres undefined), with 43.9% (active); and `CC1CSc2nnc(CCc3ccccc3)n21` (centres undefined), with 5.7%; and `COc1cc(OC)c(NC(=O)c2ccc(Br)o2)cc1Cl`, with 5.1%.
With `O=C(O)CCN1C(=O)CC2(CCCCC2)C1=O`, the inhibition was 6.3%.
The figure for `Cc1ccc(C(=O)Nc2nnc(-c3cccs3)s2)cc1C` is -13.8%; for `CN1CCN(S(=O)(=O)c2ccc(NC(=O)C3CCCO3)cc2)CC1` (centres undefined) it is -0.1%; for `CN1CCN(C(=O)C2C3C=CC(C3)C2C(=O)O)CC1` (centres undefined) it is -4%.
Regarding `Cc1ccc(Oc2ccc(N)cc2)cc1`, the inhibition was 11.4%.
Then `CCn1c2c(c3ccc(OC)cc31)CCCC2=O`, with -8.1%.
For the molecule `Cc1ccc(-n2nc3c(c2NC(=O)c2ccc4c(c2)OCO4)CSC3)c(C)c1`, the inhibition is 9%.
Take `CC1CCN(c2oc(-c3ccccc3F)nc2C#N)CC1`: the inhibition is 13.1%.
Take `CCC1C(C#N)=C(SC)NC2=C1C(=O)CC(C)(C)C2` (centres undefined): the inhibition was 0.2%.
On to `O=C(CC(NS(=O)(=O)c1ccc(Cl)cc1)c1ccco1)NC1CCCC1` (centres undefined), for which the inhibition was 7.3%.
Then `COc1ccc2c(c1)CCc1c(C(=O)N3CCc4ccccc4C3)noc1-2`, with -3.2%; and `O=C1c2cccnc2C(=O)N1Cc1cccs1`, with -0.8%.
In the case of `O=C(NCCN1CCOCC1)c1ccc2c(c1)ncn2C1CCCC1`, the inhibition was -8%.
Consider `O=C(NC1=NCCS1)c1ccc(Cl)s1`, for which the inhibition is 10.2%.
Then `COC(=O)c1ccc(CSc2nncn2C)cc1`, with -0.1%; and `CCCC(=O)NC(C)C(c1cccs1)N1CCN(c2ccccc2)CC1` (centres undefined), with 16.9%.
`CCCC(=O)Nc1ccc(Cl)c(NC(=O)c2ccc(Br)o2)c1`: the inhibition is -5.8%.
Then `CC(C)CCNC(=O)CN(C(=O)Cn1nnc(-c2ccc(F)cc2)n1)C1CCCC1`, with 9.5%; and `Nc1nonc1-c1nc2ccccc2n1Cc1ccc(F)cc1`, with 48% (active); and `Cc1ccnc(SCCn2c(Br)nc3c2c(=O)[nH]c(=O)n3C)n1`, with -4.8%.
For `CN(C)CCCn1c(N)c(C#N)c2nc(C#N)c(C#N)nc21`, the inhibition was -28.3%.
The figure for `Cc1cc2c(=O)n(C)c(SCC(=O)c3cc4ccccc4o3)nc2s1` is -6.7%; for `COc1ccccc1-n1cnc2cc(NS(=O)(=O)c3ccccc3)ccc21` it is 26.7%; for `CCOc1ccc(N(CC(=O)NCc2ccc(OC)cc2)S(=O)(=O)c2c(C)noc2C)cc1` it is 3.7%.
Regarding `O=C(Nc1nsc(-c2ccccc2)n1)c1ccncc1`, the inhibition was -6.7%.
With `O=C(O)CC(Cn1cnnn1)c1ccccc1` (centres undefined), the inhibition is 0.4%.
The figure for `C/C(=C\C(=O)c1ccc(Br)cc1)N1CCCCC1` is 0.5%; for `Cc1noc(C)c1S(=O)(=O)N1CCCC(C(=O)Nc2nccs2)C1` (centres undefined) it is -3.8%.
Then `O=C(CCCn1c(SCC(=O)c2ccc(F)cc2)nc2ccccc2c1=O)NCc1ccco1`, with 7.8%.
